The term AC50 denotes the midpoint of the concentration-response curve, whichever way the signal moves.

Results filed as inconclusive are left out. Calls of active or inactive are those of the source. How the source made its calls, unless noted: active means hit-call score of the fitted dose curve at least 0.9, where 1 is the maximum; inactive means score below 0.9.

Assay [1] in a line: ACEA_ER_80hr: ACEA Biosciences xCELLigence Real-Time Cell Analysis on Estrogen Receptor Agonism for Proliferation (AID 2282667; active means hit-call score of the fitted dose curve at least 0.9, where 1 is the maximum). The settings on record: T47D proliferation, impedance (xCELLigence), 80 h. The essentials: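 Real-time impedance growth kinetics of human T-47D breast cells read 80 h after dosing, gain-of-signal fitted relative to DMSO. Compounds: 1:4 serial series, top final concentration 100 uM, n = 2.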

Assay [2] is described as follows: ATG_CRE_CIS: Attagene CIS-FACTORIAL HepG2 Assay for human cAMP Responsive Element (CRE) binding protein 3 (AID 2282926). The settings on record: HepG2 CRE cis-reporter, Attagene multiplexed mRNA; actives raise or lower the signal. An outline of the steps: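 Multiplexed transcription-unit reporters transfected into HepG2; 24 h dosing; RT-PCR/capillary electrophoresis fluorescence read-out; bidirectional fit vs DMSO.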

Assay [3] has as its target CCAAT/enhancer-binding protein beta (Homo sapiens) (UniProt P17676). The assay is described as follows: ATG_C_EBP_CIS: Attagene CIS-FACTORIAL HepG2 Assay for human CCAAT/Enhancer Binding Protein (C/EBP) beta (AID 2282927). The settings on record: HepG2 Attagene cis-factorial transcription factor reporter; actives raise or lower the signal. The essentials:
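Endogenous C/EBPb-driven reporter transcripts measured in transfected human HepG2 cells at 24 h via RT-PCR and capillary electrophoresis of labelled fragments. Activity fitted in both directions relative to DMSO baseline.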

Assay [4] is described as follows: ATG_CMV_CIS: Attagene CIS-FACTORIAL HepG2 Assay for human CMV (Internal Marker) (AID 2282928).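 Further: endpoint acts as a background internal control marker rather than a target.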 The settings on record: HepG2 CMV promoter reporter, transcription factor profiling; actives raise or lower the signal. The essentials: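 Cell system: HepG2, transiently transfected multiple reporter units under cis promoters. Exposure: 24 h. Detection: RT-PCR, FAM labeling, HpaI digestion, capillary electrophoresis. Analysis: bidirectional, DMSO baseline.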

Assay [5] can be described thus: ATG_DR4_LXR_CIS: Attagene CIS-FACTORIAL HepG2 Assay for human Liver X Receptor (LXR), DR4 submotif (AID 2282929). The settings on record: HepG2 Attagene DR4 cis-reporter, mRNA transcription; actives raise or lower the signal. The essentials: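 The endpoint is DR4-element-driven reporter transcripts after 24 h chemical exposure of transfected HepG2 cells. These were measured via RT-PCR and capillary electrophoresis, and gain or loss of signal was fitted relative to DMSO controls.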

For assay [6], the target named is Aryl hydrocarbon receptor (Homo sapiens) (UniProt P35869). Nature of the assay: ATG_Ahr_CIS: Attagene CIS-FACTORIAL HepG2 Assay for human Aryl Hydrocarbon Receptor (Ahr) (AID 2282930). The settings on record: HepG2 AhR cis-factorial reporter transcription; actives raise or lower the signal. An outline of the steps: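 Reporter mRNA levels, quantified by RT-PCR and fluorescent capillary electrophoresis, reflect endogenous AhR transcriptional activity in HepG2 cells carrying transfected cis-promoter reporter constructs. Readout at 24 h post-dose; gain or loss fitted against DMSO baseline.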

Assay [7] in a line: ATG_AP_1_CIS: Attagene CIS-FACTORIAL HepG2 Assay for human Activator Protein 1 (AP-1) (AID 2282931). The settings on record: HepG2 Attagene cis-factorial AP-1 reporter mRNA; actives raise or lower the signal. An outline of the steps: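 Readout is reporter transcript level from endogenous transcription factor activity, quantified by RT-PCR with fluorescent primer extension and capillary electrophoresis. Transiently transfected HepG2 cells, 24 h exposure. Curves fitted both directions versus DMSO.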

A short description of assay [8]: ATG_AP_2_CIS: Attagene CIS-FACTORIAL HepG2 Assay for human Activator Protein 2 (AP-2) (AID 2282932). The settings on record: HepG2 AP-2 cis-reporter, Attagene transcription factor profiling; actives raise or lower the signal. An outline of the steps:
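Step one: transient transfection of HepG2 with reporter transcription units. Step two: 24 h chemical exposure. Step three: RNA extraction, RT-PCR, labelled fragment analysis by capillary electrophoresis; DMSO serves as baseline.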

The target of assay [9] is Retinoic acid receptor alpha (Homo sapiens) (UniProt P10276). The assay is described as follows: ATG_DR5_RAR_CIS: Attagene CIS-FACTORIAL HepG2 Assay for human Retinoic Acid Receptor Alpha (RARE), DR5 submotif (AID 2282934). The settings on record: HepG2 Attagene cis-factorial RARE DR5 reporter, mRNA; actives raise or lower the signal. An outline of the steps:
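Reporter transcripts from a DR5-regulated unit, measured via RT-PCR plus capillary electrophoresis, reflect endogenous RAR activity in transiently transfected human HepG2 liver cells. Exposure lasted 24 h; gain or loss of signal scored against DMSO.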

Assay [10] concerns the target Transcription factor E2F1 (Homo sapiens) (UniProt Q01094). Nature of the assay: ATG_E2F_CIS: Attagene CIS-FACTORIAL HepG2 Assay for human E2F Transcription Factor 1 (AID 2282935). The settings on record: HepG2 Attagene cis-reporter, E2F reporter RNA transcripts; actives raise or lower the signal. An outline of the steps: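 Total RNA from 24 h-treated, reporter-transfected HepG2 cells undergoes DNase I treatment, oligo(dT) reverse transcription, PCR and 6-FAM primer extension before capillary electrophoresis.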

Assay [11] can be described thus: ATG_E_Box_CIS: Attagene CIS-FACTORIAL HepG2 Assay for human Enhancer Box (E-box) (AID 2282936). The settings on record: HepG2 E-box cis-reporter transcription, actives raise or lower the signal. An outline of the steps:
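DMSO served as negative control and baseline for bidirectional fitting. Human hepatoma HepG2 cells, transiently transfected with cis-reporter constructs, were dosed 24 h; reporter mRNA read by RT-PCR and capillary electrophoresis.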

The nature of assay [12]: ATG_M_61_CIS: Attagene CIS-FACTORIAL HepG2 Assay for M61 Transcription Factor (Internal Marker) (AID 2282937). The settings on record: HepG2 Attagene CIS-FACTORIAL M61 internal marker reporter; actives raise or lower the signal. The essentials: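 Readout is reporter mRNA by RT-PCR, fluorescent primer extension and capillary electrophoresis, with gain or loss fitted relative to DMSO. Transfected HepG2 cells carrying endogenous-TF-driven cis reporters were exposed to chemicals for 24 hours.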

A short description of assay [13]: ATG_EGR_CIS: Attagene CIS-FACTORIAL HepG2 Assay for human Early Growth Response 1 (EGR1) (AID 2282938). The settings on record: HepG2 Attagene CIS-FACTORIAL EGR reporter mRNA; actives raise or lower the signal. An outline of the steps:
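After 24 h compound exposure, RNA from reporter-transfected HepG2 cells was reverse-transcribed, PCR-amplified, fluorescently labelled and resolved by capillary electrophoresis. EGR1 reporter transcript changes, up or down, were fitted against DMSO, reflecting endogenous transcription-factor activity.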

Assay [14] in a line: ATG_M_19_CIS: Attagene CIS-FACTORIAL HepG2 Assay for M19 Transcription Factor (Internal Marker) (AID 2282939). The settings on record: HepG2 Attagene CIS-FACTORIAL M19 internal marker reporter; actives raise or lower the signal. The essentials:
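Internal marker readout, fitted in both directions against DMSO, from HepG2 cells carrying transfected cis-element reporter constructs; RT-PCR and capillary electrophoresis of reporter mRNA after 24 h exposure.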

The nature of assay [15]: ATG_ERE_CIS: Attagene CIS-FACTORIAL HepG2 Assay for Estrogen Response Element (ERE) (AID 2282940). The settings on record: HepG2 ERE cis-reporter, Attagene RNA transcript; actives raise or lower the signal. An outline of the steps:
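After 24 h compound treatment, RNA from transfected HepG2 cells was reverse-transcribed, reporter cDNA PCR-amplified, FAM-labelled, HpaI-cut and resolved by capillary electrophoresis. ERE-driven cis reporter transcripts reflect endogenous factors; gain or loss scored against DMSO.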

Assay [16] in a line: ATG_Ets_CIS: Attagene CIS-FACTORIAL HepG2 Assay for human Erythroblast Transformation Specific (ETS) (AID 2282941). The settings on record: HepG2 ETS cis-reporter transcription, actives raise or lower the signal. An outline of the steps:
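After transient cis-reporter transfection, HepG2 cells receive test chemical for 24 h. Reporter mRNA levels, measured by RT-PCR and capillary electrophoresis fluorescence, are analysed bidirectionally relative to the DMSO baseline.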

Assay [17] concerns the target Hepatocyte nuclear factor 3-beta (Homo sapiens) (UniProt Q9Y261). Nature of the assay: ATG_FoxA2_CIS: Attagene CIS-FACTORIAL HepG2 Assay for human Forkhead box A2 (FOXA2) (AID 2282942). The settings on record: HepG2 cis-reporter transcription factor activity, 24 h; actives raise or lower the signal. The essentials:
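Endogenous transcription factor activity is captured via cis-element-driven reporter transcripts in transfected HepG2. Total RNA taken at 24 h post-dosing; labelled RT-PCR products resolved by capillary electrophoresis. Gain or loss fitted versus DMSO.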

The nature of assay [18]: ATG_FoxO_CIS: Attagene CIS-FACTORIAL HepG2 Assay for human Forkhead box O (FoxO) (AID 2282943). The settings on record: HepG2 Attagene cis-reporter, FoxO element, mRNA; actives raise or lower the signal. An outline of the steps: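 Endogenous transcription factor activity read from multiplexed cis-promoter reporter transcripts in transiently transfected HepG2, 24 h after dosing. Reporter RNA measured via RT-PCR plus capillary electrophoresis of FAM-labeled products; gain or loss relative to DMSO.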

Assay [19] can be described thus: ATG_GATA_CIS: Attagene CIS-FACTORIAL HepG2 Assay for human GATA Binding Protein (AID 2282944). The settings on record: HepG2 GATA cis-element reporter, Attagene multiplex mRNA; actives raise or lower the signal. An outline of the steps:
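Reporter transcripts from a GATA cis-regulated unit, among multiplexed reporters in transfected HepG2 cells, were measured by RT-PCR with capillary electrophoresis after 24 h dosing. Induction or loss scored relative to DMSO.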

Assay [20] is described as follows: ATG_BRE_CIS: Attagene CIS-FACTORIAL HepG2 Assay for human Bone Morphogenetic Protein (BMP) Response Element (BRE) (AID 2282933). The settings on record: HepG2 BMP response element reporter, Attagene transcription factor profiling; actives raise or lower the signal. An outline of the steps:
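Endogenous transcription factor activity read in transiently transfected HepG2 cells after 24 h chemical exposure. Bidirectional curve fitting against DMSO; readout is reporter transcript level by RT-PCR with capillary electrophoresis of labelled products.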

Sequence of Aryl hydrocarbon receptor (Homo sapiens) (P35869 whole entry, looked up): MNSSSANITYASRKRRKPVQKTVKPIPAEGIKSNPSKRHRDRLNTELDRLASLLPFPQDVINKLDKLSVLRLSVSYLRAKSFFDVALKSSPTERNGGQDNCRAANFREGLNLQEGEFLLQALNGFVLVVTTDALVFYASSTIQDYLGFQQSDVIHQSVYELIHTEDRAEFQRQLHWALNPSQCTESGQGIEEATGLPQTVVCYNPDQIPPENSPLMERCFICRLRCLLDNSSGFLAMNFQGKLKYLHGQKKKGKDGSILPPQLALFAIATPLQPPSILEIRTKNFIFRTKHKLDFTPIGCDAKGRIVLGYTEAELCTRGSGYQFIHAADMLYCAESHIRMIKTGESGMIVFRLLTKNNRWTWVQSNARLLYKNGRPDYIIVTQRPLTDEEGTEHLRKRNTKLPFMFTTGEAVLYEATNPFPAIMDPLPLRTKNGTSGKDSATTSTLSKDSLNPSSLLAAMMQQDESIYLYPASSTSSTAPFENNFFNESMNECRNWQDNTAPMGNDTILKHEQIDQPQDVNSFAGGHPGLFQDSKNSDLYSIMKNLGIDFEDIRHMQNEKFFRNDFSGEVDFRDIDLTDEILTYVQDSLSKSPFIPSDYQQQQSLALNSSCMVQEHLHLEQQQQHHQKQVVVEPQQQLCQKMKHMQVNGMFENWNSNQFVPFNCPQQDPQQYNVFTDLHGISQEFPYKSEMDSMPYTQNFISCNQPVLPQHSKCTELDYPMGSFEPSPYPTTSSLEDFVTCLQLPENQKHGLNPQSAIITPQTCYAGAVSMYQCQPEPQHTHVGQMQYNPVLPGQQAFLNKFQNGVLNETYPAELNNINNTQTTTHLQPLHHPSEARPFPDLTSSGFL
Sequence of CCAAT/enhancer-binding protein beta (Homo sapiens) (P17676 whole entry, looked up, the tested form may be a part): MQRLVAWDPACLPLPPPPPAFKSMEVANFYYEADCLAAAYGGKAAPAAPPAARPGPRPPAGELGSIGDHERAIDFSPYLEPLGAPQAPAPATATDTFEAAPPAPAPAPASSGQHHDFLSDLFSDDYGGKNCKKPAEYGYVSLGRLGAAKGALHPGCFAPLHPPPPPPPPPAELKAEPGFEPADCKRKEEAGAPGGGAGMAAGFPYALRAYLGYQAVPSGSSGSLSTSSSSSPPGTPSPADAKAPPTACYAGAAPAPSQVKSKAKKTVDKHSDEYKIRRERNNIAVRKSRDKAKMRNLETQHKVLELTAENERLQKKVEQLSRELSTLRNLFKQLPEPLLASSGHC
Sequence of Hepatocyte nuclear factor 3-beta (Homo sapiens) (Q9Y261 whole entry, looked up): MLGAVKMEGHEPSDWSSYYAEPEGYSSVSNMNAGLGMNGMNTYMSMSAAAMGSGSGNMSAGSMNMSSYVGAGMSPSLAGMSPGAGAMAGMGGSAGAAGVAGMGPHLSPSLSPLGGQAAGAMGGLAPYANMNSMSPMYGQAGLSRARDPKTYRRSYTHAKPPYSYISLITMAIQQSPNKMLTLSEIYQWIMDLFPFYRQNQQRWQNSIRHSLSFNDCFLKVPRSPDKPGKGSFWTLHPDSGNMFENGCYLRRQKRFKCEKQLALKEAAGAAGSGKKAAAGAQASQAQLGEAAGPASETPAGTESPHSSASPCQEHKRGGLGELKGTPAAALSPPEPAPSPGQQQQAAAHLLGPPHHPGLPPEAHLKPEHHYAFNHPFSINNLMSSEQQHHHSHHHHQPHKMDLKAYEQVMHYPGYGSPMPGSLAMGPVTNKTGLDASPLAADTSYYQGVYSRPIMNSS
Sequence of Transcription factor E2F1 (Homo sapiens) (Q01094 whole entry, looked up): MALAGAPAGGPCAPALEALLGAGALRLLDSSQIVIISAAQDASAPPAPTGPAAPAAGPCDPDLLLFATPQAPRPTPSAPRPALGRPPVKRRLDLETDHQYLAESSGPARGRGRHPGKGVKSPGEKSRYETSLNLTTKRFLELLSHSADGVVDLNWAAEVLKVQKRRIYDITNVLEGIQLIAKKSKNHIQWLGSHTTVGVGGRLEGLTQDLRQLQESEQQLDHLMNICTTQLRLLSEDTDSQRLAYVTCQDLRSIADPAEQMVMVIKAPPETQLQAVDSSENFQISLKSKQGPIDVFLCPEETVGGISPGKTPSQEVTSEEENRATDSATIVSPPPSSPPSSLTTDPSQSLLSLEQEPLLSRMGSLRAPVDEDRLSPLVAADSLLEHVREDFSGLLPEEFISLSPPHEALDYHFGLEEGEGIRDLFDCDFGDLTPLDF
Sequence of Retinoic acid receptor alpha (Homo sapiens) (P10276 whole entry, looked up): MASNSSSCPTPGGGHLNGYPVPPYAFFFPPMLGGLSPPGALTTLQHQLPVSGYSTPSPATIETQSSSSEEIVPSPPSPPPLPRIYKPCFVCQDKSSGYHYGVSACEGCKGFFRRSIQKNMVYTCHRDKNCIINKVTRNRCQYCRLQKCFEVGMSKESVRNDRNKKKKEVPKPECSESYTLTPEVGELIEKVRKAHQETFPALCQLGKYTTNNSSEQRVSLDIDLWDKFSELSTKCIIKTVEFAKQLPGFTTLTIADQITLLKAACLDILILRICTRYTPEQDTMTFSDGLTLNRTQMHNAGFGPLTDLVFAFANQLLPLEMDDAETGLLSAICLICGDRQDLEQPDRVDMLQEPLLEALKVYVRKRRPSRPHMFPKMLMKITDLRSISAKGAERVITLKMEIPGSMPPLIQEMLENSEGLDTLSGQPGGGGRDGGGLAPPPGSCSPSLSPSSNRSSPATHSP

In the case of `CCCCOCC(C)O` (stereo not given), the half-maximal activity concentration (AC50) in [1] was 0.129 µM (active). The result in assay [2], in assay [3], in [4], in assay [5], in assay [6] and in [7] was inactive. Moreover, the call in assay [8], in assay [9], in assay [10], in [11], in assay [12] and in assay [13] was inactive. Also, the outcome in assay [14], in assay [15], in [16], in [17], in [18] and in assay [19] was inactive.
Take `C=C(C)C(=O)OCC(O)COc1ccc(C(C)(C)c2ccc(OCC(O)COC(=O)C(=C)C)cc2)cc1` (stereo not given): the call in assay [1], in assay [2], in assay [3], in assay [4], in assay [5] and in [6] was inactive. Moreover, the compound was classed as inactive in assay [8], in assay [9], in assay [10], in assay [11], in assay [12] and in assay [14]. Further, the compound was called inactive in [15], in [17] and in [18]. Further, the AC50 in assay [7] is 63.7 µM (active); in [13], 39.8 µM (active); in assay [16], 100 µM (active); in assay [19], 166 µM (active).
In the case of `CC1=CCC(C(C)C)C=C1` (stereo not given), the compound was classed as inactive in [1], in [2], in [3], in [4], in assay [5] and in assay [6]. Further, the compound was called inactive in assay [7], in [8], in assay [20], in assay [10], in [12] and in assay [14]. In addition, the call in assay [15], in [16], in [17], in assay [18] and in assay [19] was inactive.

These data come from PubChem BioAssay (EPA / NIEHS).
